High-throughput results (PubChem)
NS1 inh: inhibitors of influenza NS1 protein function | Potency, µM (doses to about 46.1 µM), for the others: top-dose activity, positive = more growth | 0.4% of 270,000 active; calls by dose curve; further: potency means the concentration at half of the fitted maximal effect; actives are rising curves; nearly all actives have a fitted effect of over 50% in size
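S. cerevisiae expressing influenza A NS1, grown in glucose, washed, then diluted 1:100 into pH 6.0 -URA galactose medium with 23 nl compound. Growth recovery read as OD600; NS1-free strain serves as control.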
Pf growth 96h: inhibits malaria parasite growth, 96 h. AID 504834. Potency, µM (doses to about 28.7 µM), for inactives: top-dose activity change, negative = inhibition, actives largely listed as inhibitors. P. falciparum luciferase reporter growth, 96 h. 6.9% of 320,000 active; further: potency means the concentration at half of the fitted maximal effect; on the % scale 0 is the no-effect control and ±100 the full control effect
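Two parasite generations (96 h, 37 C, 5% CO2) of compound exposure in infected erythrocytes (0.05% parasitemia, 2% hematocrit). Luciferase-reporter P. falciparum; decreased luminescence indicates inhibited growth, aimed at apicoplast-acting delayed death.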
Pf growth 48h: P. falciparum growth inhibition at 48 hours (one generation); P. falciparum luciferase growth in erythrocytes, 48 h; Potency, µM (top dose mostly 28.7 µM), for the others: at the highest dose activity change, negative = inhibition, usual class: inhibitors; 5.9% of 310,000 active; AID 504832; further: potency means the concentration at half of the fitted maximal effect; on the % scale 0 is the no-effect control and ±100 the full control effect
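Read-out is firefly luciferase luminescence from an integrated reporter in P. falciparum, so falling signal marks reduced parasite growth. Infected erythrocytes were at 2% hematocrit and 0.1% parasitemia (final) in Albumax-supplemented RPMI 1640.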
Shiga toxin inh: inhibitors of Shiga toxin in Vero cells. Vero cells, Shiga toxin protein synthesis inhibition reporter. inhibition, % at 38.7 µM. 9.2% of 290,000 active. AID 2315; in the data active means inhibition mostly above about 28%, no sharp cut-off; inactive means mostly below about 43%; further: 0% is about no effect
Cycloheximide cs: affects cycloheximide protein synthesis inhibition readout, counter-screen; AID 2314; cell reporter, cycloheximide protein synthesis inhibition counterscreen; max response, %; 12% of 300,000 active; in the data active means max response mostly above about 13%, no sharp cut-off; inactive means mostly below about 14%; further: read at 38.3 µM for the half of the compounds with a filed dose; 0% is about no effect
Numbers without * were called inactive; i = inactive; ? = inconclusive; . = no result shown; [ ] = another dose, or the depositor's remark. Shown are actives, neighbours in structure and some others; about 21% of the full set was active somewhere. Unless noted, the call rests on the fitted dose curve; in most records, active means well fitted inhibition curve with a large enough effect; inconclusive means small, poorly fitted or top-dose-only effect, or another doubt; inactive means no such curve, though single readings can be large or run the other way.

SMILES	NS1 inh	Pf growth 96h	Pf growth 48h	Shiga toxin inh	Cycloheximide cs
Cc1cc2c(c(=O)o1)C(CCC1CCCCC1)C(C#N)=C(N)O2 (stereo not drawn)	-9%	33%	5%	-3	-1
Cc1cccc(C)c1NC(=O)c1sc(Cl)nc1C	-1%	20%	-14%	14	1
CSc1ncc(-c2ccccc2)cn1	.	16%	26%	77	47*
CC(C)N(C)Cc1cn(C)nc1-c1ccc(Oc2ccccc2)cc1	5%	5.2µM*	-8%	.	-3
NC(N)=NCCCC(NC(=O)c1ccccc1)C(=O)Nc1ccc2ccccc2c1 (stereo not drawn)	.	10µM*	?	.	.
Cc1ccc(N2C(=O)CC(c3c[nH]c4ccccc34)C2=O)cc1 (stereo not drawn)	.	?	3%	20	15
O=C(Nc1cccc(-c2ccc(N3CCCCC3)nn2)c1)C(F)(F)F	8%	-24%	?	-16	-14
O=C(Nc1ccc(F)c(Cl)c1)c1cc(-c2ccco2)on1	-9%	-2%	75%	62*	16
CCOc1ccc(NC(=O)CSc2n[nH]c(=O)n2-c2ccccc2)cc1	1%	-1%	3%	-16	-2
O=C(NCCNC(=O)c1cc(OCC(F)(F)F)ccc1OCC(F)(F)F)Nc1ccc(Cl)cc1	-11%	116%	17%	39	28*
CCN1CCN(Cc2ccc(NC(=O)c3ccc(C)c(NC(=O)c4cccc5[nH]ccc45)c3)cc2C(F)(F)F)CC1	-8%	10µM*	12µM*	94*	53*
COc1ccc(/C=N/Nc2nc(N)cc(Cl)n2)cc1OC	4%	?	13%	46	21*
Cc1ccc(-n2ncc(N(C)C)c(Cl)c2=O)cc1	18%	146%	288%	55*	29*
CCCCc1cc2c(c(NC(=O)CC)n1)c(=O)oc1ccccc12	-4%	?	24%	-9	6
O=C(N/N=C/c1ccc2nccnc2c1)c1ccncc1	7%	?	10%	11	18
CC(C)CN(C(=O)COC(=O)CCCc1c[nH]c2ccccc12)c1c(N)n(Cc2ccccc2)c(=O)[nH]c1=O	14%	?	?	-9	-1
O=C(C1CC1)N(Cc1nc2ccccc2c(=O)[nH]1)Cc1cccs1	-4%	-5%	1.9µM*	-5	-2
Cn1c(CCc2ccc(N)cc2)nc2ccccc21	-1%	32%	133%	60	32*
COCC(=O)Nc1c(C(=O)Nc2cccc(OC)c2)oc2ccccc12	-18%	18%	109%	58*	48*
CCOc1ccc2nc(NC(=O)c3c([N+](=O)[O-])cnn3CC)sc2c1	0%	24%	22%	15	-2
Cc1ccccc1-c1ccc(=O)n(CC(=O)Nc2ccc(N3CCOCC3)cc2)n1	6%	12%[5.75 µM]	7%	5	1
CCOc1ccc(CCNC(=O)c2cc3ccccn3n2)cc1OCC	-12%	18%	.	-6	-4
CCCN(CCC)S(=O)(=O)c1ccc(NC(=O)c2cc(C(=O)OC)cc([N+](=O)[O-])c2)cc1	3%	1.9µM*	?	-11	-3
CN(C)c1ccc(C=Nc2ccccc2)cc1	-58%	58%	8%	53	5
CN(C)CCNC(=S)Nc1ccc(Cl)cc1Cl	6%	20%	23%	30	23*
SMILES	NS1 inh	Pf growth 96h	Pf growth 48h	Shiga toxin inh	Cycloheximide cs
O=C(Nc1nc2ccccc2[nH]1)c1cccs1	.	0.47µM*	374%	75*	37*
COc1ccc(OCc2cc(C(=O)NCC(C)Oc3cccnc3)no2)c(Cl)c1 (stereo not drawn)	-49%	28%	-17%	43*	32*
O=C(NCc1ccccc1)C1CCCN(S(=O)(=O)c2ccc(Br)cc2)C1 (stereo not drawn)	2%	0.29µM*	-30%	8	-1
COc1ccc(-n2cnc3cc(C(=O)N4CCC5(CC4)OCCO5)ccc32)cc1	.	?	?	18	2
COc1ccc(C(=O)Sc2ccc(C)cc2)cc1OC	-26%	?	-21%	77*	34*
CC(C)C(=O)Nc1c2c(nn1-c1ccc(F)cc1)CSC2	0%	0%	7%	-7	21
S=C(Nc1ccccc1)N1CCN(C(=S)c2ccccc2)CC1	0%	3%	86%	71*	44*
CCN(CC)S(=O)(=O)c1ccc2oc(C(=O)NCc3ccc(F)cc3)c(C)c2c1	-3%	.	8.3µM*	-8	-2
CCc1ccccc1NC(=O)Nc1cc(F)ccc1F	-5%	1%	?	26	8
O=C(Nc1ccc(S(=O)(=O)N2CCOCC2)cc1)c1cc(-c2cc(Cl)ccc2O)n[nH]1	-2%	1.3µM*	0.83µM*	-7	-2
O=c1c2[nH]c3cccc(Cl)c3c2ncn1CC1CCCO1 (stereo not drawn)	-1%	31%	59%	49*	23*
O=C(CC(c1ccccc1)c1ccccc1)OCn1nnc2ccccc2c1=O	-11%	.	10%	2	-2
O=C(Nc1ccc(Oc2cccc(C(F)(F)F)c2)nc1)c1ccco1	-8%	13µM*	?	16	-1
COc1cc(OC)cc(C(=O)N2CCN(Cc3ccccc3C(F)(F)F)CC2)c1	-94%	?	6%	-21	-7
CC(C)c1ccc(NC(=O)C(c2ccccc2)N(Cc2ccco2)C(=O)CC2NC(=O)NC2=O)cc1 (stereo not drawn)	.	?	?	-9	-4
O=C(CSc1ccccc1C(=O)O)NC12CC3CC(CC(C3)C1)C2	5%	11%	6%	20	2
O=C(O)c1ccc2c(c1)-c1cc(C(=O)O)ccc1S2(=O)=O	-5%	36%	45%	-6	9
COc1cccc(C2=NN(C(=O)CCCC(=O)O)C(c3cccs3)C2)c1 (stereo not drawn)	4%	-9%	-8%	41	10
O=C(NNC(=S)Nc1ccccc1C(F)(F)F)c1cccnc1	4%	-58%[5.75 µM]	22%	11	10*
O=C(COC(=O)c1ccc(O)cc1O)c1ccc2c(c1)OCO2	1%	-11%	32%	92*	76*
Cc1ccc(-c2nnc(SCCC(=O)N3CCOCC3)o2)cc1	.	?	81%	52	32*
Cc1cccc(Nc2nnc(SC/C(O)=C(\C#N)c3nc4ccccc4[nH]3)s2)c1C	28%	12µM*	?	2	-2
CC1CCC2(CC1)NC(=O)N(NC(=O)c1ccc(OC(C)C)cc1)C2=O (stereo not drawn)	.	28%	13%	.	.
COc1cccc(N(CC(=O)Nc2ccccc2C(=O)N2CCCC2)S(C)(=O)=O)c1	1%	?	-13%	-11	1
CC(C)n1nccc1NC(=O)Nc1ccccc1	-15%	9%	4%	23	4
COc1cc(C(=O)N2CCc3ccccc32)cc(OC)c1OC	-11%	-6%	16%	1	1
Cc1ccc(NC(=O)c2cc(-c3ccco3)on2)cc1	-17%	7%	350%	133*	41*
CC(/C=N/NC(=O)Cc1cc(=O)[nH][nH]1)=C\c1ccccc1	28%	28%	26%	1	-1
